Pf growth 96h: Primary qHTS for delayed death inhibitors of the malarial parasite plastid, 96 hour incubation | AID 504834, 2011 | Potency, µM (titrated, usually from 28.7 µM), inactives show top-dose activity change, negative = inhibition, actives largely listed as inhibitors | P. falciparum luciferase reporter growth, 96 h | 6.9% of 320,000 active; note: potency is the fitted concentration of half-maximal effect; % is set by controls: 0 for no effect and ±100 for the full control effect
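Infected RBCs, 2% Hct / 0.05% parasitemia final; luciferase-reporter P. falciparum; cpd 96 h, 37 C, 5% CO2; luciferase detection reagent; luminescence.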
CHX counter: Cycloheximide Counterscreen for Small Molecule Inhibitors of Shiga Toxin; cell reporter, cycloheximide protein synthesis inhibition counterscreen; max response, %; 12% of 300,000 active; in the data active = max response mostly above about 13%, no sharp cut-off; inactive = mostly below about 14%; note: read at 38.3 µM for the half of the compounds with a filed dose; 0% is about no effect
Lassa entry inh: qHTS for Inhibitors of binding or entry into cells for Lassa Virus. Potency, µM (top dose mostly 37.9 µM), without a hit: at the highest dose activity change, negative = inhibition, most hits filed as inhibitors. Lassa virus pseudotype entry inhibition, cell reporter. 1.2% of 300,000 active; calls by dose curve; tested in HEK293 cells; note: potency is the fitted concentration of half-maximal effect; % is set by controls: 0 for no effect and ±100 for the full control effect; nearly all actives have a fitted effect of over 50% in size
Shiga toxin inh: A qHTS for Small Molecule Inhibitors of Shiga Toxin | inhibition, % at 38.7 µM | Vero cells, Shiga toxin protein synthesis inhibition reporter | 9.2% of 290,000 active; in the data active = inhibition mostly above about 28%, no sharp cut-off; inactive = mostly below about 43%; note: 0% is about no effect
Pf growth 48h: Primary qHTS for delayed death inhibitors of the malarial parasite plastid, 48 hour incubation. Potency, µM (series often up to 28.7 µM), without a hit: at the top dose activity change, negative = inhibition, hits mostly inhibitors. P. falciparum luciferase growth in erythrocytes, 48 h. 5.9% of 310,000 active; note: potency is the fitted concentration of half-maximal effect; % is set by controls: 0 for no effect and ±100 for the full control effect
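First compound was added to culture medium, then infected red cells at 0.1% parasitemia and 2% hematocrit (final). After incubation at 37 C under 5% CO2, luciferase detection reagent was dispensed and light output recorded.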
Marburg entry inh: qHTS for inhibitors of binding or entry into cells for Marburg Virus; 1.8% of 300,000 active; Marburg virus pseudotyped entry inhibition, cell reporter; Potency, µM (series often up to 37.8 µM), for the others: at the top dose activity change, negative = inhibition, most hits filed as inhibitors; calls by dose curve; tested in HEK293 cells; note: potency is the fitted concentration of half-maximal effect; % is set by controls: 0 for no effect and ±100 for the full control effect
* marks the source's active call; other numbers are inactive results; ? = inconclusive; . = no result shown; [ ] = dose if it differs, or a comment. In the library only some 19% were active in any assay of this set; here they are far more common. Unless noted, calls come from the whole dose curve; as a rule, active = well fitted inhibition curve with a large enough effect; inconclusive = small, poorly fitted or top-dose-only effect, or another doubt; inactive = no such curve, though single readings can be large or run the other way.

SMILES	Pf growth 96h	CHX counter	Lassa entry inh	Shiga toxin inh	Pf growth 48h	Marburg entry inh
Cc1ccc(S(=O)(=O)N(CC2CO2)c2cccc([N+](=O)[O-])c2)cc1 (stereo not drawn)	60.0%	-4.1	-7.8%	-2.4	30.0%	?
Cc1ccc2c(C)c(C(=O)N3CCN(C4CCS(=O)(=O)C4)CC3)oc2c1C (stereo not drawn)	?	18.2*	-3.6%	-12.5	-13.5%	17.1%
O=C(Nc1nccs1)OCc1ccccc1	.	.	-14.8%	.	.	15.6%[46.1 µM]
Cn1c(SCC(=O)Nc2ccc3c(c2)OCCO3)nnc1C(F)(F)F	15.2%	.	.	.	18.5%	.
Cc1cc(Cl)ccc1OCCCC(=O)N1CCOCC1	.	36.9*	6.0%	70.7*	40.0%	?
C#Cc1ccc([C@H]2C=C(C(=O)O)O[C@@H](OCc3ccc(CO)cc3)C2)cc1	0.0%	-2.7	.	-14.2	0.0%	.
CCn1c(SCC(=O)Nc2ccc(F)cc2)nnc1C1CC1	?	19.4*	15.5%[46.1 µM]	23.5	40.4%	?
Cc1ccc(N(C)C(=O)CCS(=O)(=O)c2ccc3c(c2)oc(=O)n3C)cc1	14.7µM*	-1.8	-29.1%[46.1 µM]	11.1	21.5%	3.9%[46.1 µM]
Cc1ccc(NC(=O)OCc2ccccc2S(C)=O)cc1 (stereo not drawn)	?	30.2*	?	38.4	14.6%	17.1%[46.1 µM]
O=C(CSc1ccc(-c2ccccn2)nn1)N1CCCC1	-10.1%	25.4*	6.6%	42.9	20.0%	?
COc1ccc(C2=NN(C(C)=O)C(c3cccs3)C2)cc1OC (stereo not drawn)	?	22.0*	22.2%[46.1 µM]	34.9*	-5.6%	22.0%[46.1 µM]
CC(=O)c1ccc(N2CCN(C(=O)c3cn(C)c(=O)c4c3c3ccccc3n4C)CC2)cc1	.	.	-10.1%[46.1 µM]	.	.	?
CN(C(=O)CCN1C(=O)/C(=C/c2ccccc2)SC1=S)C1CCS(=O)(=O)C1 (stereo not drawn)	2.62µM*	-2.3	-7.4%[46.1 µM]	-1.3	?	?
CC(NC(=O)COc1ccccc1)C(=O)N1CCN(c2ccc(F)cc2)CC1 (stereo not drawn)	.	.	-1.0%	.	.	25.6%
C#CCOCCOCCOCCNc1nc(N2CCN(C(=O)[C@H]([C@@H](C)CC)n3cc([C@@H](N)CO)nn3)CC2)nc(N2CCN(C(=O)[C@H](Cc3cc4ccccc4[nH]3)n3cc([C@@H](N)C(C)CC)nn3)CC2)n1 (stereo partly drawn)	?	-1.2	.	-4.5	?	.
O=C(Cc1nnc(NC(=O)Nc2ccc(F)cc2)s1)Nc1ccccc1	2.1%	-2.3	.	22.0	-1.6%	.
Cc1ccc(NC(=S)N2CCC(NC(=O)c3ccccc3)CC2)cc1	0.2%	-1.1	-21.2%[46.1 µM]	11.3	7.6%	7.5%[46.1 µM]
Cc1cc2nnc(SCc3ccc4c(c3)OCO4)n2c2ccccc12	.	.	-1.3%	.	.	1.2%[46.1 µM]
CCCc1nc(SCC(=O)Nc2cc(C)on2)c2ccccc2n1	2.08µM*	6.0	?	-18.2	-23.0%	?
COC(=O)c1cc(-c2ccc(Br)cc2)n[nH]1	?	29.0*	5.3%	41.1*	.	15.1%
COc1ccc(C2C=C(c3ccccc3)Nc3nc(NC(=O)/C=C/c4ccccc4OC)nn32)cc1 (stereo not drawn)	.	.	-4.8%[46.1 µM]	.	.	13.4%[46.1 µM]
Cc1ccc(CCNC(=O)CCNS(=O)(=O)c2ccc3c(c2)oc(=O)n3C)cc1	16.2%	1.7	-19.9%	-9.1	?	11.5%
CC(=O)N(C)c1ccc(NC(=O)/C=C/c2ccccc2Cl)cc1	?	80.4*	?	41.1*	?	?
CCOC(=O)CC(=O)CSc1nc(-c2ccccc2)cc(-c2ccccc2)c1C#N	?	-2.8	?	-11.7	0.7%	?
Cc1nc2scc(-c3cccs3)c2c(=O)o1	-18.3%	-4.0	5.9%	21.1	-6.0%	19.1%
SMILES	Pf growth 96h	CHX counter	Lassa entry inh	Shiga toxin inh	Pf growth 48h	Marburg entry inh
CN=C1c2cc3cc(OC)ccc3n2CCN1Cc1ccccc1	?	-0.8	?	-6.4	.	11.2µM*
O=C(CCC1CCCN(C(=O)Cc2cccc(F)c2)C1)N1CCN(c2ccccn2)CC1 (stereo not drawn)	11.5%	49.9*	?	70.6*	227.2%	?
CCO[C@@H]1OC(C(=O)N2CCCCCCC2)=C[C@H](c2csc3ccccc23)[C@H]1CCCO	?	-1.7	.	-21.3	8.28µM*	.
COc1ccccc1C1=NNC(=Nc2cccc(S(=O)(=O)N(C)C)c2)SC1	?	3.4	?	-4.7	1.85µM*	7.08µM*
CC(C)(C)c1nc2scc(-c3ccc(Br)cc3)c2c(=O)o1	?	-1.5	0.0%	-7.8	-20.5%	15.2%[46.1 µM]
COc1cc(C2Nc3cc(Cl)c(S(N)(=O)=O)cc3S(=O)(=O)N2)ccc1OCc1ccccc1 (stereo not drawn)	.	54.8*	9.4%	128.1*	17.8%	0.8%
C/C(N)=C(/C#N)C(=O)CSc1nc2ccccc2[nH]1	.	35.0*	11.8%	66.5*	145.7%	17.9%
CCOC(=O)c1[nH]c(C)c(C(=O)Nc2ccc(C)c(Cl)c2)c1C	-12.9%	9.0*	?	7.9	39.6%	?
CC(=O)NC12CC3CC(C1)CC(C(=O)OCC(=O)NC(=O)c1cccn1C)(C3)C2	.	20.3*	19.1%	70.0	19.7%	2.9%
CS(=O)(=O)Nc1ccc(C(=O)NC2CCCCC2)cc1	1.1%	10.0	11.4%	-5.1	13.2%	?
COc1ccc(CCNS(=O)(=O)c2ccc3c(c2)oc(=O)n3C)cc1OC	-20.9%	-1.8	.	10.7	-8.2%	.
Cc1ccc(OCc2cnc(Cl)s2)c(C)c1	-1.5%	36.4*	3.9%[46.1 µM]	146.3*	22.2%	?
Cc1ccc2nc(-c3ccccc3)nn2c1	.	.	1.12µM*	.	.	8.91µM*
Cc1ccc(Nc2c(-c3ccc(N4CCOCC4)cc3)nc3ncccn23)c(C)c1	?	-2.8	-3.4%[46.1 µM]	-0.9	?	?
Cc1ccc(C(=O)CSc2ccc(-c3ccccc3)nn2)cc1	10.5%	9.7	-0.5%	9.3	18.1%	13.7%
CCCCNC(=S)N(C)/N=C/c1ccc(OCc2ccc(C(=O)OC)cc2)c(OC)c1	-10.5%	-3.3	?	-7.2	?	?
CC(C)(CO)NCc1cccs1	-4.3%	-2.0	.	6.6	0.0%	.
Cc1nnc(SCC(=O)Nc2cc(C(C)(C)C)nn2-c2ccccc2)s1	-0.2%	-3.9	1.1%	-12.1	-5.8%	-32.6%
O=C(c1ccc(=O)[nH]c1)N1CCN(S(=O)(=O)c2ccc3ccccc3c2)CC1	-4.4%	.	.	.	31.8%	.
Cc1ccccc1C(=O)N=c1sccn1C	60.2%	12.8*	36.0%	46.0	.	4.4%[46.1 µM]
Cc1ccc2cccc(OCC(=O)Nc3cccc(S(=O)(=O)N4CCCC4)c3)c2n1	?	.	?	.	9.28µM*	?
CCn1c(=O)c(C(=O)CN(C)Cc2cccc(OC)c2OC)c(N)n(Cc2ccccc2)c1=O	11.6%[5.75 µM]	-1.0	2.3%	26.7	22.2%	?
Cc1ccc(C(=O)Nc2nc(C)c(C(=O)N(C)C)s2)o1	10.7%	37.2*	.	79.7*	-2.7%	.
CCn1c(SCC(=O)c2c(N)n(C)c(=O)n(C)c2=O)nnc1-c1ccccc1	9.5%	-4.4	7.3%	-6.9	7.5%	-0.3%
CC(C)CCC(=O)OC1CCC2C3CCC4=CC(=O)CC[C@]4(C)C3CC[C@]12C (stereo partly drawn)	12µM*	.	.	.	13.5µM*	.
